# Experimental data from PubChem BioAssay AID1851 (National Center for Advancing Translational Sciences (NCATS), 2009).
# Hit rate of the full screen: of about 16,000 compounds, about 5,700 (36%) were called active. About 24% were inconclusive and are not listed. The call rests on the fitted dose curve; in most records, active means well fitted curve in the direction sought with a large enough effect; inconclusive means small, poorly fitted or top-dose-only effect, or effect the other way; inactive means no such curve, though single readings can be large or run the other way. The list shows a part of the results.
# Target: Cytochrome P450 1A2 (Homo sapiens) (UniProt P05177)
# Sequence (P05177 whole entry, looked up): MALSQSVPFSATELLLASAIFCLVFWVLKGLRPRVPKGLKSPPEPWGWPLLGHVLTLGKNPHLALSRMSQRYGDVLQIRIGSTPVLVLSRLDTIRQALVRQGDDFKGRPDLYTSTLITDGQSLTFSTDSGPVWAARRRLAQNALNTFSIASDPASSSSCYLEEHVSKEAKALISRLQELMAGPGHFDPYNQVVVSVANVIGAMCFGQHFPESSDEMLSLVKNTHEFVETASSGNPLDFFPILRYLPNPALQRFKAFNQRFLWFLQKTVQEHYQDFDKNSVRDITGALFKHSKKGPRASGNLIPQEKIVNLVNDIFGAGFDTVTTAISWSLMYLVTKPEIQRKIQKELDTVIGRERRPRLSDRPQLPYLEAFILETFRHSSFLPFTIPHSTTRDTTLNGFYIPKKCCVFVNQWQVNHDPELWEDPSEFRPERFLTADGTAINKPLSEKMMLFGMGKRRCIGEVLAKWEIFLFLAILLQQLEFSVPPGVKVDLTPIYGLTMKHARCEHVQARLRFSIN
# Test: Cytochrome panel assay with activity outcomes
# Details: recombinant CYP, pro-luciferin dealkylation, luminescence, p450-cyp1a2; series mostly up to 57.1 µM
# On the % scale 0 is the no-effect control and ±100 the full control effect.
SMILES,"activity, negative = inhibition",AC50
C[N+](C)(C)CCCCCC[N+](C)(C)C,–,inactive
CCCCN1C(=O)CC(Sc2ccccc2C(=O)O)C1=O (stereo not drawn),–,inactive
COc1ccc(C(=O)Nc2cccc(OC(=O)c3ccc(C)c(C)c3)c2)cc1,–,14100 nM (active)
O=C(O)c1ccccc1C1c2ccccc2Oc2ccccc21,-20.4% [at 2.29 µM] (inactive),–
CSc1nc(C)c2c(n1)N(c1ccc(C(F)(F)F)cc1)CC2,–,316 nM (active)
Cc1ccc(-c2cc(C(=O)NN=C3CCCC3)c3ccccc3n2)cc1,–,15800 nM (active)
Cc1nn(Cc2ccc(Cl)cc2)c(C)c1NC(=O)Cn1nc([N+](=O)[O-])c(Cl)c1C,–,inactive
C[C@H](Oc1ccccc1)C(=O)N[C@@H]1C(=O)N2[C@@H]1SC(C)(C)[C@@H]2C(=O)O,-7.23% [at 25.6 µM] (inactive),–
Cc1cccc(-n2nc([N+](=O)[O-])c(=NCc3cccnc3)n2O)c1,–,2000 nM (active)
CC(=O)Nc1ccc(C(=O)NNC(=O)CCc2ccccc2)cc1,–,inactive
CC(=O)c1c(C(C)=O)c(C)n(NC(=O)c2ccccc2Cl)c1C,–,inactive
Cc1[nH]nc(Nc2ccccc2)c1[N+](=O)[O-],–,1000 nM (active)
COCCNc1nc(-c2ccccc2OC)nc2ccccc12,–,794 nM (active)
Cc1cc(NC(=O)CSc2nnc(-c3ccccc3)n2Cc2ccco2)no1,–,inactive
COC(=O)c1[nH]c2cccc(OC)c2c1NC(=O)CN(C)CC1OCCO1,–,14100 nM (active)
O=C(Nc1ccc(Cl)c(C(F)(F)F)c1)C1CCCN(S(=O)(=O)c2cnc[nH]2)C1 (stereo not drawn),–,15800 nM (active)
O=C(CSc1ccc(Cl)cc1)Nc1cccc(-c2nc3ncccc3o2)c1,–,8910 nM (active)
CCN1C/C(=C\c2cccc(C)c2)c2nc3ccccc3c(C(=O)O)c2C1,–,inactive
Cc1cc(C)cc(Oc2nn[nH]n2)c1,–,inactive
CC1(C)CC(=O)c2c(Cc3ccccc3)n[nH]c2C1,–,inactive
C[C@@H](C(=O)Nc1ccc2ccccc2c1)[C@H]1C[C@]1(C)[C@H](NC(=O)Oc1ccc(F)cc1)c1ccccc1,–,inactive
CC(C)CC(=O)Nc1sc2c(c1C#N)CC(C)(C)NC2(C)C,–,inactive
NC(=S)Nc1ccc(Oc2ccc(NC(N)=S)cc2)cc1,–,inactive
CN1CCN(C(=O)c2ccc3c(=O)n4c(nc3c2)CCCCC4)CC1,–,inactive

SMILES,"activity, negative = inhibition",AC50
O=C(Oc1ccccc1)N1CCC[C@@]2(CCN(c3ncccn3)C2)C1,–,12600 nM (active)
c1cncc(-c2ccc3ncnc(NC4CCNCC4)c3c2)c1,–,12600 nM (active)
CC(=O)N1CCC2(CC1)CCN(c1ccc(-c3ccccc3)cc1)CC2,–,10000 nM (active)
COn1c(SCc2ccc(C)cc2C)nc2ccccc2c1=O,–,8910 nM (active)
CCOC(=O)c1c(C)nc2sc3c(=O)n(-c4ccc(C)cc4)cnc3c2c1-c1ccc(OC)cc1,–,inactive
COc1ccc(CC(=O)NC(=S)Nc2ccc(S(=O)(=O)NC(C)(C)C)cc2)cc1,–,inactive
Cc1ccc(N=CC2=C(O)CC(c3ccco3)CC2=O)cc1 (stereo not drawn),–,25100 nM (active)
COCOc1cc(OC)ccc1C(=O)/C=C\c1ccc2c(c1)OCO2,-3.69% [at 11.4 µM] (inactive),–
CC(C)CCOc1ccc(NC(=O)C2OC3OC(C)(C)OC3C3OC(C)(C)OC23)cc1 (stereo not drawn),–,inactive
Cc1cc(C)c2c(-n3cccc3)n[nH]c2n1,–,3550 nM (active)
CCc1cccc2c(-c3ccccc3)c3c(nc12)OCC3,–,316 nM (active)
c1ccc(CNc2ncncc2-c2ccc3c(c2)OCO3)cc1,–,126 nM (active)
CNc1nc(-c2ccoc2)nc2ccccc12,–,398 nM (active)
C=CCSC[C@@H]1Nc2cc(Cl)c(S(N)(=O)=O)cc2S(=O)(=O)N1,-13.5% [at 25.6 µM] (inactive),–
COCCNc1nc(-c2ccccc2C)nc2ccccc12,–,1260 nM (active)
COc1ccc(-c2nc3cnc(Nc4cccc(OC)c4)nc3n(Cc3cccs3)c2=O)cc1,–,inactive
COc1cccc(-c2nc(Nc3ccncc3)c3ccccc3n2)c1,–,794 nM (active)
CCN(CC)C(=O)c1cc2cc([N+](=O)[O-])ccc2s1,–,2000 nM (active)
O=C(CCNC(=O)c1ccccc1)OCN1C(=O)c2ccccc2C1=O,–,2240 nM (active)
N#Cc1c(-c2ccccc2)nc2n(c1=O)CCS2,–,3160 nM (active)
O=C(Nc1ccc(Cl)cc1Cl)c1cccc(N2C(=O)C=CC2=O)c1,–,12600 nM (active)
C[C@@H](NCc1cc(Br)cc2[nH]c(=O)c(=O)[nH]c12)P(=O)(O)O,–,inactive
C=CCSc1nc2ccccc2c(=O)n1Cc1ccco1,–,25.1 nM (active)
COc1ccc(Cl)cc1C(=O)NCCc1ccc(S(=O)(=O)NC(=O)NC2CCCCC2)cc1,-2.36% [at 25.6 µM] (inactive),–

SMILES,"activity, negative = inhibition",AC50
COc1ccc2[nH]cc(CCNc3ccnc(-c4ccccc4Cl)n3)c2c1,–,398 nM (active)
O=C1Nc2ccccc2C1=Nc1ccc(S(=O)(=O)Nc2nccs2)cc1,-18.2% [at 11.4 µM] (inactive),–
CN(C)S(=O)(=O)c1ccc(Nc2ccc(O)c3c2C(=O)c2c([N+](=O)[O-])ccc(O)c2C3=O)cc1,–,126 nM (active)
CC(C)=NOCc1cccc(-c2cc(-c3ccccc3)no2)c1,1.37% [at 11.4 µM] (inactive),–
COc1cccc(-c2ccc3ncnc(NCc4cnc(C)cn4)c3c2)c1,–,2510 nM (active)
CN(C)c1cc[n+](CC(=O)Nc2cc(C(F)(F)F)ccc2Cl)cc1,–,inactive
Cc1ccc(C2/C(=C(/O)c3ccc(Cl)cc3)C(=O)C(=O)N2CC2CCCO2)o1 (stereo not drawn),–,inactive
O=C(NCCOC(=O)c1ccc(C(=O)OCCNC(=O)c2cccnc2)s1)c1cccnc1,–,inactive
Cc1ccccc1OCCCn1c(=O)sc2ccccc21,–,3160 nM (active)
CC(C)=CCc1c2c(c3occ(-c4ccc(O)c(O)c4)c(=O)c3c1O)C=CC(C)(C)O2,-3.01% [at 2.29 µM] (inactive),–
COc1ccc(-c2nn(-c3ccccc3)cc2/C=N/NC(=O)c2ccc(Br)o2)cc1,–,inactive
CCOC(=O)CC1C(=O)NCCN1S(=O)(=O)c1ccc(Cl)c(Cl)c1 (stereo not drawn),–,inactive
COc1cccc(-c2nc(NCc3ccccc3)c3ccccc3n2)c1,–,3160 nM (active)
COc1ccc(Cn2nnnc2C(c2ccccc2Cl)N2CCC(C(N)=O)CC2)cc1 (stereo not drawn),–,inactive
N[C@@H](CSCc1ccccc1)C(=O)O,-9.6% [at 11.4 µM] (inactive),–
COc1ccc(OC)c(C(=O)CN2C(=O)NC(C)(c3ccccc3)C2=O)c1 (stereo not drawn),–,inactive
COC(=O)[C@H](CCSC)NC(=O)C/C=C\[C@@H](C)CO,2.44% [at 11.4 µM] (inactive),–
CN1CCN(c2ccncc2S(=O)(=O)N2CCN(C)CC2)CC1,-7.43% [at 2.29 µM] (inactive),–
CC1(C)CC(NC(=O)c2ccc3c(c2)OCO3)CC(C)(C)N1,–,inactive
O=C(O)CCNc1ccccc1C(=O)O,-11.9% [at 11.4 µM] (inactive),–
C/C(CCN1CCc2nc(-c3ccccc3)c(-c3ccccc3)cc2C1)=N\OC[C@@H](O)[C@@H]1O[C@@H]2OC(C)(C)O[C@@H]2[C@H]1O,-5.51% [at 11.4 µM] (inactive),–
CCC(C)NC(=O)C1CCN(C(=O)c2ccccc2)CC1 (stereo not drawn),–,inactive
CCCC(=O)Nc1nc2nc(-c3ccccc3)cc(-c3ccccc3)n2n1,–,2510 nM (active)
COc1ccccc1C(=O)N1CCN(c2ccccn2)CC1,–,inactive

SMILES,"activity, negative = inhibition",AC50
CCCSc1nc(NCc2ccco2)c2c3c(sc2n1)COC(C)(C)C3,–,794 nM (active)
Cc1cccc(Nc2ccccc2C(=O)OCC(=O)N(C)C2CCS(=O)(=O)C2)c1C (stereo not drawn),–,inactive
C=CC[C@@H]1C=C[C@H](ON=C(C)C)[C@H](CO)O1,3.87% [at 11.4 µM] (inactive),–
CO[C@H]1COC(=O)CCC[C@H](C)[C@@H](OC)COC(=O)C/C=C\[C@@H]1C,-4.49% [at 11.4 µM] (inactive),–
c1ccc(CSc2nnc(-c3sccc3-n3cccc3)o2)cc1,–,2820 nM (active)
CSc1ccc2c(c1)[C@H](N1CCN(C)CC1)Cc1ccccc1S2,–,31600 nM (active)
Nc1ncnc2c1ncn2[C@@H]1CCCO1,–,inactive
COCc1cc(=O)[nH]c2cc(NC(=O)C(F)(F)F)c(C)cc12,–,11200 nM (active)
COc1ccccc1-c1nc(NCc2ccccc2)c2ccccc2n1,–,398 nM (active)
O=C1C[C@@H](O)[C@@H](O)[C@@H]2[C@H]3C(=O)N(c4ccc(F)cc4F)C(=O)[C@@H]3CC[C@H]12,8.95% [at 11.4 µM] (inactive),–
Cn1c(=O)c(-c2ccc(F)cc2)nc2cncnc21,–,158 nM (active)
O=S(=O)(c1ccccc1)c1cnn2c(C(F)(F)F)cc(-c3ccccc3)nc12,–,inactive
CCCCN(C)Cc1c(C)[nH]c2ccc(Cl)cc2c1=O,–,5010 nM (active)
Cc1cccc(NC(=S)NC(=O)c2cccs2)n1,–,794 nM (active)
COc1ccc(C(=O)NCCCN2CCOCC2)cc1OC,–,inactive
O=C(NCc1ccccc1)C(c1cccs1)N(Cc1cccs1)C(=O)c1cnccn1 (stereo not drawn),–,inactive
CNC(=O)/C(C#N)=c1\s/c(=C/C(=O)OC)c(=O)n1-c1ccccc1,–,inactive
CN1CCN(c2ncc3nc(CCc4ccccc4)c(=O)n(Cc4ccc(F)cc4)c3n2)CC1,–,inactive
c1ccc(CNc2nc(-c3ccoc3)nc3ccccc23)cc1,–,631 nM (active)
Brc1ccc(-c2csc(N3CCC(c4ccccc4)C3)n2)cc1 (stereo not drawn),–,2510 nM (active)
N#Cc1cccc(-c2nc(NCc3cccnc3)c3ccccc3n2)c1,–,251 nM (active)
